Records with an inconclusive call do not appear. Activity calls are given as the source filed them. Calls follow the shape of the dose curve; as a rule, active = well fitted inhibition curve with a large enough effect; inconclusive = small, poorly fitted or top-dose-only effect; inactive = flat fitted curve, though single readings scatter.
What was measured:
P94_40 = test: qHTS profiling for inhibitors of Plasmodium falciparum proliferation (AID 504749);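 also: 0% = DMSO vehicle and full inhibition = artemisinin control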; settings: P. falciparum in erythrocytes, SYBR Green DNA, 72 h; series mostly up to 28.7 µM
Outline: (§1)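 Quantitative HTS: compounds pinned into medium, infected erythrocytes added (0.3% parasitemia, 2.5% hematocrit), 72 h culture at 37 C under 5% CO2. Saponin/Triton lysis with SYBR Green I, overnight RT, then fluorescence read.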

PAD = test: as above; settings: P. falciparum in erythrocytes, SYBR Green DNA, 72 h; series mostly up to 28.7 µM
Outline: as §1

PC15 = test: as above; settings: P. falciparum in erythrocytes, SYBR Green DNA, 72 h; series mostly up to 28.7 µM
Outline: as §1

PC26 = test: as above; settings: P. falciparum in erythrocytes, SYBR Green DNA, 72 h; series mostly up to 28.7 µM
Outline: as §1

PC49 = test: as above; settings: P. falciparum in erythrocytes, SYBR Green DNA, 72 h; series mostly up to 28.7 µM
Outline: as §1

SC27B = test: as above; settings: P. falciparum in erythrocytes, SYBR Green DNA, 72 h; series mostly up to 28.7 µM
Outline: as §1

TAB109 = test: as above; settings: P. falciparum in erythrocytes, SYBR Green DNA, 72 h; series mostly up to 28.7 µM
Outline: as §1

TAB113 = test: as above; settings: P. falciparum in erythrocytes, SYBR Green DNA, 72 h; series mostly up to 28.7 µM
Outline: as §1

TAB165 = test: as above; settings: P. falciparum in erythrocytes, SYBR Green DNA, 72 h; series mostly up to 28.7 µM
Outline: as §1

CRL-7250 = normal cell line; test: Cytotoxic Profiling of Annotated Libraries Using Quantitative High-Throughput Screening (AID 1296008); settings: Five cell lines viability, CellTiter-Glo ATP luminescence, 48-72 h; stronger effect = lower value; as to max response: % is scaled to controls: 0 for no effect and ±100 for the full control effect
Outline: (§2)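 Compounds were pin-transferred onto cells and incubated 48 or 72 hr at 37 degree Celsius, 95% humidity. CellTiter-Glo was added, plates sat 10 min at room temperature, then ATP-coupled luminescence was imaged as the viability read-out.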

HEK293 = test: as above; settings: Five cell lines viability, CellTiter-Glo ATP luminescence, 48-72 h; stronger effect = lower value
Outline: as §2

HaCat [1] = test: as above; settings: Five cell lines viability, CellTiter-Glo ATP luminescence, 48-72 h; stronger effect = lower value
Outline: as §2

KB-3-1 = test: as above; settings: Five cell lines viability, CellTiter-Glo ATP luminescence, 48-72 h, stronger effect = lower value
Outline: as §2

NIH3T3 = test: as above; settings: Five cell lines viability, CellTiter-Glo ATP luminescence, 48-72 h; stronger effect = lower value
Outline: as §2

HEK293T = test: qHTS assay to identify novel small-molecules to repurpose for Merkel cell carcinoma treatment (AID 1296009); settings: MCC and control cell lines, CellTiter-Glo viability, 72 h; at 44.8 µM (top of the series) unless noted
Outline: (§3)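 Viability readout: ATP luminescence (CellTiter-Glo) after 72 hr drug exposure at 37 degree celsius. Dose-response format was 8 points for NPC and 11 points for MIPE; data normalized to in-plate controls.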

MCC-13 = test: as above; settings: MCC and control cell lines, CellTiter-Glo viability, 72 h; series mostly up to 46 µM
Outline: as §3

MCC-26 = test: as above; settings: MCC and control cell lines, CellTiter-Glo viability, 72 h; series mostly up to 46 µM
Outline: as §3

MKL-1 = test: as above; settings: MCC and control cell lines, CellTiter-Glo viability, 72 h; series mostly up to 46 µM
Outline: as §3

W2 = test: qHTS profiling for inhibitors of Plasmodium falciparum proliferation (AID 504749);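 also: 0% = DMSO vehicle and full inhibition = artemisinin control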; settings: P. falciparum in erythrocytes, SYBR Green DNA, 72 h; series mostly up to 28.7 µM
Outline: as §1

HACAT [2] = test: qHTS assay to identify novel small-molecules to repurpose for Merkel cell carcinoma treatment (AID 1296009); settings: MCC and control cell lines, CellTiter-Glo viability, 72 h; at 44.8 µM (top of the series) unless noted
Outline: as §3
Also: nearly all actives have a fitted effect of over 60% in size.

COc1cc(O)cc(O)c1
inactive: Potency (P94_40) | Potency (PAD) | Potency (PC15) | Potency (PC26) | Potency (PC49) | Potency (SC27B) | Potency (TAB109) | Potency (TAB113) | Potency (TAB165) | outcome (CRL-7250) | outcome (HEK293) | max response (HaCat [1]) -8.13% | max response (KB-3-1) -4.6% | max response (NIH3T3) -7.04% | outcome (HEK293T) | outcome (MCC-13) | outcome (MCC-26) | outcome (MKL-1)

C/C=C1\[C@H]2C=C(C)C[C@]1(N)c1ccc(=O)[nH]c1C2
inactive: max response (CRL-7250) -0.0215% | outcome (HEK293) | max response (HaCat [1]) 4.06% | max response (KB-3-1) -3.64% | max response (NIH3T3) -4.73% | outcome (HEK293T) | outcome (MCC-13) | outcome (MCC-26) | outcome (MKL-1)

Nc1ccncc1N
inactive: Potency (P94_40) | Potency (PAD) | Potency (PC15) | Potency (PC26) | Potency (PC49) | Potency (SC27B) | Potency (TAB109) | Potency (TAB113) | Potency (TAB165) | Potency (W2) | max response (CRL-7250) -6.31% | max response (HEK293) -11.7% | outcome (HaCat [1]) | max response (KB-3-1) 10.8% | max response (NIH3T3) -1.29% | outcome (HACAT [2]) | outcome (MCC-13) | outcome (MKL-1)

CCOC(=O)c1cccnc1
inactive: Potency (P94_40) | Potency (PAD) | Potency (PC15) | Potency (PC26) | Potency (PC49) | Potency (SC27B) | Potency (TAB109) | Potency (TAB113) | Potency (TAB165) | Potency (W2) | max response (CRL-7250) -2.26% | max response (HEK293) -0.734% | outcome (HaCat [1]) | max response (KB-3-1) 2.38% | max response (NIH3T3) 2.73% | outcome (HACAT [2]) | outcome (MCC-13) | outcome (MKL-1)

Cc1cccc(C(=O)O)c1O
inactive: Potency (P94_40) | Potency (PAD) | Potency (PC15) | Potency (PC26) | Potency (PC49) | Potency (SC27B) | Potency (TAB109) | Potency (TAB113) | Potency (TAB165) | Potency (W2) | max response (CRL-7250) -0.667% | max response (HEK293) -2.23% | outcome (HaCat [1]) | max response (KB-3-1) 2.2% | outcome (NIH3T3) | outcome (HACAT [2]) | outcome (MCC-13) | outcome (MKL-1)

CC1(C)S[C@@H]2[C@H](NC(=O)C(C(=O)O)c3ccccc3)C(=O)N2[C@H]1C(=O)O (some centres undefined)
inactive: max response (CRL-7250) -9.98% | outcome (HEK293) | max response (HaCat [1]) -0.997% | max response (KB-3-1) 3.76% | max response (NIH3T3) -1.06% | outcome (HEK293T) | outcome (MCC-13) | outcome (MCC-26) | outcome (MKL-1)

Cn1c(=O)c2c(ncn2CCO)n(C)c1=O
inactive: Potency (P94_40) | Potency (PAD) | Potency (PC15) | Potency (PC26) | Potency (PC49) | Potency (SC27B) | Potency (TAB109) | Potency (TAB113) | Potency (TAB165) | Potency (W2) | max response (CRL-7250) -4.29% | max response (HEK293) -4.8% | outcome (HaCat [1]) | max response (KB-3-1) -5.28% | max response (NIH3T3) -3.21% | outcome (HACAT [2]) | outcome (MCC-13) | outcome (MKL-1)

O=C1CC[C@@H](C(=O)O)N1
inactive: Potency (P94_40) | Potency (PAD) | Potency (PC15) | Potency (PC26) | Potency (PC49) | Potency (SC27B) | Potency (TAB109) | Potency (TAB113) | Potency (TAB165) | max response (CRL-7250) 1.58% | outcome (HEK293) | max response (HaCat [1]) 4.13% | max response (KB-3-1) 18.1% | max response (NIH3T3) 0.792% | outcome (HEK293T) | outcome (MCC-13) | outcome (MCC-26) | outcome (MKL-1)

NC(=O)N[C@@H](CCC(=O)O)C(=O)O
inactive: outcome (CRL-7250) | max response (HEK293) -4.43% | outcome (HaCat [1]) | max response (KB-3-1) -19.7% | outcome (NIH3T3) | outcome (HACAT [2]) | outcome (MCC-13) | outcome (MKL-1)

CCCCCCCCCCC(CO)CCCCCCCC (centres undefined)
inactive: Potency (P94_40) | Potency (PAD) | Potency (PC15) | Potency (PC26) | Potency (PC49) | Potency (SC27B) | Potency (TAB109) | Potency (TAB113) | Potency (TAB165) | max response (CRL-7250) -6.12% | outcome (HEK293) | max response (HaCat [1]) -2.15% | max response (KB-3-1) 12.2% | max response (NIH3T3) 1.86% | outcome (HEK293T) | outcome (MCC-13) | outcome (MCC-26) | outcome (MKL-1)

Cc1cc(NC(=O)C2=C(O)c3ccccc3S(=O)(=O)N2C)no1
inactive: Potency (P94_40) | Potency (PAD) | Potency (PC15) | Potency (PC26) | Potency (PC49) | Potency (SC27B) | Potency (TAB109) | Potency (TAB113) | Potency (TAB165) | max response (CRL-7250) -9.44% | outcome (HEK293) | max response (HaCat [1]) 1.12% | max response (KB-3-1) -4.98% | max response (NIH3T3) -3.38% | outcome (HEK293T) | outcome (MCC-13) | outcome (MCC-26) | outcome (MKL-1)

O=C(O)CCCc1ccccc1
inactive: Potency (P94_40) | Potency (PAD) | Potency (PC15) | Potency (PC26) | Potency (PC49) | Potency (SC27B) | Potency (TAB109) | Potency (TAB113) | Potency (TAB165) | Potency (W2) | max response (CRL-7250) 1.18% | outcome (HEK293) | max response (HaCat [1]) 2.59% | max response (KB-3-1) 18.7% | max response (NIH3T3) -2.38% | outcome (HEK293T) | outcome (MCC-13) | outcome (MCC-26) | outcome (MKL-1)

Reference: PubChem BioAssay (NCATS)
